Sfp PPTase inh: qHTS Assay for Inhibitors of Bacillus subtilis Sfp phosphopantetheinyl transferase (PPTase). 310,000 tested, 3.5% active. 4'-phosphopantetheinyl transferase ffp (Bacillus subtilis), Q9F4F7. Potency, µM, usual class: inhibitors. Biochemical Sfp PPTase activity, qHTS. AID 1490, 2009;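 note: the enzyme is Sfp with the accession as filed and its product quenches rhodamine fluorescence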
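Step 1, compound plus 15 nM Sfp-PPTase, 15 min, room temperature. Step 2, add rhodamine-CoA (5 uM) and BHQ-2-YbbR (12.5 uM). Step 3, read 525/598 nm fluorescence at 0 and 30 min.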
BAZ2B inh: qHTS Assay for Inhibitors of BAZ2B. AlphaScreen BAZ2B-H3K14Ac peptide displacement. Potency, µM (top dose mostly 114 µM), actives largely listed as inhibitors. 360,000 tested, 4.4% active. AID 504333, 2011; note: nearly all actives have a fitted effect of over 60% in size
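AlphaScreen luminescence quantifies BAZ2B engagement of H3K14Ac peptide; the protein and biotinylated peptide are both at 50 nM final, buffer PBS pH 7.4 with 0.01% Tween-20, all steps at room temperature.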
G9a inh: qHTS Assay for Inhibitors of Histone Lysine Methyltransferase G9a; Histone-lysine N-methyltransferase EHMT2 (Homo sapiens), Q96KQ7; G9a H3K9 monomethylation, AlphaScreen, 2 h; Potency, µM (doses to about 102 µM), actives largely listed as inhibitors; 350,000 tested, 8.8% active; AID 504332, 2011; note: nearly all actives have a fitted effect of over 75% in size
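Step 1: enzyme (final 20 nM) with compound, 15 min RT. Step 2: substrate peptide 500 nM and SAM 20 uM, 2 h RT. Step 3: anti-H3K9me1 antibody and AlphaScreen beads, 10 min, then plate read.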
L3MBTL1 block: qHTS Assay for the Inhibitors of L3MBTL1. 230,000 tested, 0.66% active. AlphaScreen L3MBTL1–H3K9me1 peptide binding. Potency, µM (top dose mostly 57.1 µM), usual class: inhibitors. Lethal(3)malignant brain tumor-like protein 1 (Homo sapiens), Q9Y468; note: nearly all actives have a fitted effect of over 60% in size
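L3MBTL1 50 nM + b-AHA-H3(1-15)K9me1 75 nM, 30 min RT; compound added, 30 min RT; streptavidin donor/Ni-chelate acceptor beads 10 ug/mL each final, 30 min RT dark; AlphaScreen read.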
JMJD2A Tudor inh: qHTS Assay for Inhibitors of JMJD2A-Tudor Domain. AlphaScreen JMJD2A-Tudor / H3K4me3 peptide binding. 390,000 tested, 4.4% active. Potency, µM (titrated, usually from 114 µM), hits mostly inhibitors; note: nearly all actives have a fitted effect of over 50% in size
HP1b binding inh: HTS for Inhibitors of HP1-beta Chromodomain Interactions with Methylated Histone Tails; Chromobox protein homolog 1 (Homo sapiens), P83916; 390,000 tested, 0.56% active; AID 540317, 2011; Potency, µM (top dose mostly 114 µM), actives largely listed as inhibitors; AlphaScreen HP1-beta / biotin-H3K9me3 peptide binding; note: nearly all actives have a fitted effect of over 70% in size
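AlphaScreen: HP1-beta (50 nM) preformed 30 min with biotin-H3(1-18)K9me3 peptide (50 nM) in PBS pH 7.4, 0.01% Tween-20. Compound added for 30 min at RT, then streptavidin donor/nickel chelate acceptor beads (10 ug/mL) for 30 min.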
A number is an active result; n = inactive; u = inconclusive; x = no result shown; [ ] = another dose, or the depositor's remark. Compounds with a hit are over-represented: about 12% of the library has one in this group of screens. Calls come from the whole dose curve; as a rule, active = well fitted curve in the direction sought with a large enough effect; inconclusive = small, poorly fitted or top-dose-only effect, or another doubt; inactive = no such curve, though single readings can be large; an effect the other way counts as inactive or inconclusive.

SMILES | Sfp PPTase inh | BAZ2B inh | G9a inh | L3MBTL1 block | JMJD2A Tudor inh | HP1b binding inh
COc1cc2c(cc1OC)[C@@H](Cc1ccc(OCCC#N)cc1)N(C)CC2 | n | n | 35µM | x | n | n
CCc1ccc(NC(=O)CN2CCCN(S(=O)(=O)c3ccc(F)cc3)CC2)cc1 | n | n | u | x | n | n
NC(=O)c1ccc(NC(=O)COC(=O)C2COc3ccccc3O2)cc1 (stereo not drawn) | x | x | x | n | n | n
CCn1c(O)c(/C=N/N=C/c2ccc(OC)cc2)c2cc(C3=NNC(=O)CC3)ccc21 | n | n | x | x | n | n
S=c1nc(-c2ccc(Br)cc2)[nH]c2ccccc12 | n | n | x | n | n[11.4 µM] | n
O=C(Nc1cccc(C(F)(F)F)c1)c1ccc2c(c1)nnn2C1CCCC1 | x | n | n | x | n | n
O=C(Cc1ccccc1)Nc1cccc([N+](=O)[O-])c1 | n | n | u | x | n | n
OC(CNC1CCCc2ccccc21)COc1ccc2ccccc2c1 (stereo not drawn) | n | u | 10µM | n | n | u
CCC1=C(c2ccc(C)cc2)S(=O)(=O)N=C1N1CCC(C(=O)NCc2ccc(N(C)C)cc2)CC1 | x | u | 12.6µM | x | u | n
CCOC(=O)c1noc(C)c1C(=O)Nc1nccs1 | n | u | n | x | n | n
O=C(CN1C(=O)C(=O)N(CCC2=CCCCC2)C1=O)c1c[nH]c2ccccc12 | x | x | x | n | n | n
O=C(Nc1nnc(C2=COCCO2)o1)c1ccc(S(=O)(=O)N2CCOCC2)cc1 | n | x | 50.1µM | x | 79.4µM | n
Nc1ccc(-c2ccc(N)c(C(=O)O)c2)cc1C(=O)O | n | n | u | x | n | n
CC(=O)Nc1ccc(N/C(C)=C/C(=O)c2cccnc2)cc1 | n | n | n | n | n | n
CCCCCCCCCCCCCCCC[N+](C)(C)CCl | x | x | x | x | n | n
NC(=O)c1ccc(N=Nc2c(-c3ccccc3)[nH]n(-c3ccccc3)c2=O)cc1 | n | x | n | n | x | x
COc1ccc(-n2c(-c3ccc(C)cc3)n[nH]c2=S)cc1 | 89µM | n | 4µM | n | 20µM | n
Cc1ccc(C(=O)N(C)Cc2ccc(N3CCOCC3)cc2)cc1S(=O)(=O)NCc1ccccc1 | x | n | n[12.7 µM] | n | n | n
CCC1(c2ccccc2)NC(=O)N(CC(=O)Nc2ccccc2N2CCCC2)C1=O (stereo not drawn) | x | n | 40µM | n | n | n
Cc1ccc(N/C(=C\C(=O)c2ccccc2)C(=O)O)cc1 | n | 56µM | u | n | u | n
COc1cccc(CN2CCN(C(=O)c3cc(-c4ccccn4)nc4ccc(Cl)cc34)CC2)c1 | n | n | u | n | n | n
CCOc1ccccc1N1CC(C(=O)NCCc2ccc(S(N)(=O)=O)cc2)CC1=O (stereo not drawn) | n | n | n | x | n | n
CN(C)S(=O)(=O)c1ccc(/C(O)=C2/C(=O)C(=O)N(Cc3cccnc3)C2c2ccncc2)cc1 (stereo not drawn) | n | n | 15.8µM | n | n | n
O=C(NCCCn1ccnc1)C(=O)NCC1OCCN1S(=O)(=O)c1ccc(Cl)cc1 (stereo not drawn) | n | 13µM | n | u | 79µM | n
COc1ccc(NC(=O)C2CCCN2c2ccc(OC)c(OC)c2)cc1OC (stereo not drawn) | n | n | 71µM | n | n | n
SMILES | Sfp PPTase inh | BAZ2B inh | G9a inh | L3MBTL1 block | JMJD2A Tudor inh | HP1b binding inh
Cc1ccc(CC(=S)N2CCOCC2)cc1 | 35.5µM | n | 8.91µM | x | n | n
O=C(NNc1ccccc1[N+](=O)[O-])NC1CCCCC1 | n | n | 50µM | n | n | n
Cc1ccc(Cl)cc1Nc1nc(-c2sc(NC(=O)c3ccccc3)nc2C)cs1 | n | u | x | n | x | x
O=C(CCCN1C(=O)C(c2ccccc2)Oc2cccnc21)Nc1ccccc1C(F)(F)F (stereo not drawn) | x | n | n | x | n | n
COc1ccc(C(=O)Nc2ccccc2C(=O)NC(Cc2c[nH]c3ccccc23)C(=O)O)cc1 (stereo not drawn) | n | 79µM | u | n | n[11.4 µM] | n
S=c1[nH]nc(-c2ccco2)n1/N=C/c1cccc(Cl)c1 | n | n | 0.71µM | n | 79µM | n
O=C(/C(=C/O)N=Nc1ccccc1)c1cccs1 | n | 22.4µM | 35.5µM | n | n[11.4 µM] | 44.7µM
Cc1ccc(Cn2c(CN3CCC(C(=O)NCCc4ccccc4)CC3)cc3ccccc32)cc1 | x | 17.8µM | 8.91µM | x | 39.8µM | u
COc1cc(NC(=O)c2ccccc2)c(OC)cc1NC(=O)CSc1[nH]c(=O)cc(C)c1C#N | n | n | n | x | n | n
O=C(c1cnc2n(c1=O)CCS2)N(C1CCCCC1)C1CCCCC1 | n | n | 79µM | n | n | n
NCCN1C(=O)S/C(=C\c2ccc3c(c2)OCO3)C1=O | n | n | 45µM | x | n | n
CC(=O)Nc1ccc(C2Nc3c(C)cc(C)cc3-c3cc(C)nn32)cc1 (stereo not drawn) | x | n | n | x | n | n
Cc1cc(C(F)(F)F)nn1Cc1n[nH]c(=S)n1-c1ccc(F)cc1 | n | n | 10µM | n | n | n
CC(=O)Nc1ccc(C23CC4CC(CC(C4)C2)C3)cc1 | n | n | u | n | n | n
COc1ccc(NC(=O)C2CCC(CNS(=O)(=O)c3cccc4nsnc34)CC2)cc1OC (stereo not drawn) | x | n | n | x | n | n
Cc1ccsc1C(=O)Nc1nc2ccccc2[nH]1 | n | n | n | n | n | n
COc1ccc(-n2c(-c3cccc(C)c3[N+](=O)[O-])n[nH]c2=S)cc1 | n | n | 3.2µM | n | u | u
CCOc1cc(N2CCOCC2)c(OCC)cc1NC(=O)c1c(-c2ccccc2)noc1C | x | 45µM | n[2.33 µM] | n | u | n
COc1ccc(-c2nsc(NC(=O)COc3ccc(C)c(C)c3)n2)cc1 | x | n | n | x | n | n
CCCN(CCC)C1CC(=O)N(Cc2ccccc2)C1=O (stereo not drawn) | u | n | 25.1µM | n | n | n
O=C(CN1CCOCC1)N(c1ccccc1)c1ccc2ccccc2c1 | n | n | 50.1µM | n | n | n
CCN(CC)c1ccc(/C=C(\C#N)C(=O)c2ccc(Br)cc2)cc1 | n | n | n | n | n | n
Cc1cccc(-n2c(-c3csc(C)c3)n[nH]c2=S)c1 | n | n | 0.32µM | x | 11µM | u

Bioassay records: PubChem, National Center for Advancing Translational Sciences (NCATS)
